Here are results for five compounds from PubChem BioAssay.

The nature of assay [1]: yeast TOR pathway RPL19A-GFP modulators, primary screen, cell-based, S. cerevisiae, multiplex flow cytometry (AID 1862; in the data active = percent of DMSO control GFP below about 86%;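 note: lower values mimic rapamycin by blocking the RPL19A rise seen in DMSO cells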). Conditions: S. cerevisiae RPL19A-GFP strain, flow cytometry fluorescence, 3 h; at 10 µM; stronger effect = lower value.
The nature of assay [2]: modulators of MEP2-GFP levels in yeast, primary screen, S. cerevisiae, multiplex flow cytometry (AID 1867).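 Note: median GFP channel fluorescence of barcode-gated MEP2-GFP cells measured by flow cytometry.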 Conditions: S. cerevisiae MEP2-GFP strain, 3 h, at 10 µM, stronger effect = higher value, 100% means same as DMSO wells.
Assay [3] can be described thus: modulators of CIT2-GFP expression in yeast, primary screen, S. cerevisiae, GFP fusion, multiplex flow cytometry (AID 1870;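 active = percent response above a set limit, the screen-wide mean plus 3 SD, cut at about 130% in these data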;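 note: barcoded CIT2-GFP strain pooled with four other GFP strains with rapamycin as positive control; median GFP fluorescence per well over plate mean of DMSO wells so 100% = DMSO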). Conditions: 3 h, at 10 µM, stronger effect = higher value. Background: Flow cytometry measures light scatter and fluorescence of single cells or particles in a stream.
Assay [4] is described as follows: modulators of LAP4-GFP expression in yeast, primary screen, S. cerevisiae, multiplex flow cytometry (AID 1873;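 active = GFP signal, as percent of the solvent control, above the screen mean plus 3 SD, about 149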). Conditions: 3 h, at 10 µM, stronger effect = higher value.
Assay [5] in a line: modulators of AGP1-GFP expression in yeast TOR pathway, primary screen, cell-based, multiplex flow cytometry, S. cerevisiae (AID 1887;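 active = GFP signal above the screen-wide mean plus 3 SD, that is over about 124.5% of the solvent control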;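 note: AGP1-GFP fusion strain of S. cerevisiae within a five-strain barcoded multiplex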). Conditions: 3 h, at 10 µM, stronger effect = higher value.
The nature of assay [6]: inhibitors of CD8+ T cell-vesicle binding, pilot screen, LFA-1/ICAM-1 modulator project, MLPCN validation set, flow cytometry (AID 2523;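 active = response below a set limit, under 55% cells CD8-positive and vesicle-bound, and CD8 cells' 90th-percentile brightness under 279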;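 for vesicle binding response: mean PE anti-B7-1 fluorescence of CD8+ cells relative to row control; 100% = QL9-loaded vesicles with DMSO vehicle in the same plate row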). Conditions: 2C mouse CD8+ T cells, at 7 µM, stronger effect = lower value; double positive events: measured here: CD8+/vesicle+ event percentage.
Assay [7] deals with Integrin beta-1 (Homo sapiens) + Integrin alpha-4 (Homo sapiens) (UniProt P13612+P05556). The experiment in a line: inhibition of HUTS-21 binding to VLA-4, pilot screen, VLA-4 allosteric modulator project, U937 cells, HUTS-21 mAb, flow cytometry, validation set (AID 2674;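 active = inhibition above 50%, about 3 SD of the validation set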;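 note: antibody binding induced by the VLA-4 ligand LDV present at three times its Kd; 0% = LDV ligand with antibody and no compound and 100% = antibody without LDV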). Conditions: HUTS-21 LIBS mAb binding, at 6.7 µM, stronger effect = higher value, binding induced by LDV ligand.
Chain of Integrin beta-1 (Homo sapiens) + Integrin alpha-4 (Homo sapiens) (P05556 whole entry, looked up): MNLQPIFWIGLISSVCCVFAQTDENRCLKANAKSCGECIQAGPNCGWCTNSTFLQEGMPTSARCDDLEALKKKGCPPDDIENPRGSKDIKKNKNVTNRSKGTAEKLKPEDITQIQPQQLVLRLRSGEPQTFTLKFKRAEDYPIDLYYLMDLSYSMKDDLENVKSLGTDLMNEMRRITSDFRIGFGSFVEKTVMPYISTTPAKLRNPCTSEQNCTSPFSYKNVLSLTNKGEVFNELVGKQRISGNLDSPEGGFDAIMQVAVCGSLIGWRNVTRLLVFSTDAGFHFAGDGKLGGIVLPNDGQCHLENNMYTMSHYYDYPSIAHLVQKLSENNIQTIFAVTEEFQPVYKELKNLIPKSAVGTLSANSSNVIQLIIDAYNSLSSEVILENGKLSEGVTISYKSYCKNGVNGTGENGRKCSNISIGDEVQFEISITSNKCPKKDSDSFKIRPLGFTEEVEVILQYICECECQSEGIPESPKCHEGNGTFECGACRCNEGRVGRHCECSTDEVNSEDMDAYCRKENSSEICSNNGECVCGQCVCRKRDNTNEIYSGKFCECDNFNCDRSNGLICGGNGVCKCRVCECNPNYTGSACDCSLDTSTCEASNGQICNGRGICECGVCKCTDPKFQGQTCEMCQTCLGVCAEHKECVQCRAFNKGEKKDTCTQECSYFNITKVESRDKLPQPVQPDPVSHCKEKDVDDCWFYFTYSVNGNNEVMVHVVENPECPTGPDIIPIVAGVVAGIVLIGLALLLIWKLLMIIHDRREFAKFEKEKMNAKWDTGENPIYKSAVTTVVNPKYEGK
Chain of Integrin beta-1 (Homo sapiens) + Integrin alpha-4 (Homo sapiens) (P13612 whole entry, looked up): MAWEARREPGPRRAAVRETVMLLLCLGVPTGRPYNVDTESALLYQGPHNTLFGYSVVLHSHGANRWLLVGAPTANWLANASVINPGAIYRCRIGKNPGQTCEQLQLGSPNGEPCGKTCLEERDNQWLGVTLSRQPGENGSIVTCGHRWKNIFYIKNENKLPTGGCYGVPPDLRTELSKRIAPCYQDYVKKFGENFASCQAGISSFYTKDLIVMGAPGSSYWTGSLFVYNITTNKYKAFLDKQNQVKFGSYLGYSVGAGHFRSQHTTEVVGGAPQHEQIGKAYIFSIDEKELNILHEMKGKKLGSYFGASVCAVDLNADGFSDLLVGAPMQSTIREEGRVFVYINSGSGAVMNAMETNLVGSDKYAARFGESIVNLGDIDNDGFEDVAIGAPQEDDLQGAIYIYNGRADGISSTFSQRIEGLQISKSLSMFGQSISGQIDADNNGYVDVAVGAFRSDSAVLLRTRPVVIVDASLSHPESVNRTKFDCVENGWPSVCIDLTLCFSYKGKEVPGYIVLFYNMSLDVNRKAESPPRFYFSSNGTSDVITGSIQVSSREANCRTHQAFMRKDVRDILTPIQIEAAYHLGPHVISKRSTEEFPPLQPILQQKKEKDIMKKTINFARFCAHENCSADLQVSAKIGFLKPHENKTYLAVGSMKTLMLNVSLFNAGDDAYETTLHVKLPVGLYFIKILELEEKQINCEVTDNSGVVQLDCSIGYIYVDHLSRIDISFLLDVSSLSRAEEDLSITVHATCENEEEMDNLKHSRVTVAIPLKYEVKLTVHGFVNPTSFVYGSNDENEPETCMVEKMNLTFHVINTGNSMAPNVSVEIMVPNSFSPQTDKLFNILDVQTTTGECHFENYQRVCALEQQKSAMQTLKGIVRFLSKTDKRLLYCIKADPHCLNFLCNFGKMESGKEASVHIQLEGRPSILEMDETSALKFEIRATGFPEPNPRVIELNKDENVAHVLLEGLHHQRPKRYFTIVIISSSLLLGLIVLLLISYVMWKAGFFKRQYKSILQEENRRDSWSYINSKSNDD
A short description of assay [8]: superoxide lowering in aged yeast cells, pilot screen, validation compound set (AID 2706;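 active = superoxide response below 65% of plate, a cut near 3 SD across the whole screen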;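 note: yeast exposed to compound for one week at 30 degrees C before staining; 100% = mean of all compound wells on the same plate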). Conditions: S. cerevisiae aging, superoxide DHE fluorescence; at 10 µM; stronger effect = lower value.
For assay [9], the target named is Beta-adrenergic receptor kinase 1 (Homo sapiens) (UniProt P25098). The experiment in a line: GRK2 binders displacing RNA aptamer, biochemical, validation, human GRK2, bead flow cytometry (AID 488806;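 active = aptamer binding inhibition above 30%, about 3 SD of noise from non-fluorescent compounds; inactive = inhibition at or below 30%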). Conditions: bead-bound GRK2, FAM-aptamer displacement, at 10 µM, stronger effect = higher value.
Chain of Beta-adrenergic receptor kinase 1 (Homo sapiens) (P25098 whole entry, looked up): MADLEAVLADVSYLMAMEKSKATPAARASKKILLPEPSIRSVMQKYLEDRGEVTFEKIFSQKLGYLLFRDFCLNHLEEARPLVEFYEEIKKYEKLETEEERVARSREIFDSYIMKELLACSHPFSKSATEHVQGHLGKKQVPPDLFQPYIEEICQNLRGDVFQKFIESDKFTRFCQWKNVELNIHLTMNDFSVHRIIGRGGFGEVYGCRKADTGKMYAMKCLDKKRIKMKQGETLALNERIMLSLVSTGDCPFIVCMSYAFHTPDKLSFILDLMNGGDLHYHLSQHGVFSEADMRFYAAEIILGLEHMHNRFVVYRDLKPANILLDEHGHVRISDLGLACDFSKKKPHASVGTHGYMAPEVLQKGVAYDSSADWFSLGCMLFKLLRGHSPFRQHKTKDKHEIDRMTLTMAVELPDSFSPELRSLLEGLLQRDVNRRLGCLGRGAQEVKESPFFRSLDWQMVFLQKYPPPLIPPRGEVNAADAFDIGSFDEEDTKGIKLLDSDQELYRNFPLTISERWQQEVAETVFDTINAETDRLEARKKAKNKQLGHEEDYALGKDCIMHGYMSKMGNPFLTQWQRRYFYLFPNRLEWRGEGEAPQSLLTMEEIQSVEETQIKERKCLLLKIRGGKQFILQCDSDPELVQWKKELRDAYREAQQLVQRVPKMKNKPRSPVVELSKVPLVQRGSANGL
The target in assay [10] is Beta-2 adrenergic receptor (Homo sapiens) (UniProt P07550). The experiment in a line: beta2AR agonists driving receptor internalization, pilot screen, cell-based, FAP fluorogen, flow cytometry, validation set (AID 504459;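 active = percent response above 42, roughly 3 SD of non-fluorescent test compounds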;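 note: agonist-driven loss of surface beta2AR via internalization measured by FAP dye flow cytometry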). Conditions: Am2.2-beta2AR cells, FAP surface receptor flow cytometry; at 10 µM; stronger effect = higher value.
Chain of Beta-2 adrenergic receptor (Homo sapiens) (P07550 whole entry, looked up): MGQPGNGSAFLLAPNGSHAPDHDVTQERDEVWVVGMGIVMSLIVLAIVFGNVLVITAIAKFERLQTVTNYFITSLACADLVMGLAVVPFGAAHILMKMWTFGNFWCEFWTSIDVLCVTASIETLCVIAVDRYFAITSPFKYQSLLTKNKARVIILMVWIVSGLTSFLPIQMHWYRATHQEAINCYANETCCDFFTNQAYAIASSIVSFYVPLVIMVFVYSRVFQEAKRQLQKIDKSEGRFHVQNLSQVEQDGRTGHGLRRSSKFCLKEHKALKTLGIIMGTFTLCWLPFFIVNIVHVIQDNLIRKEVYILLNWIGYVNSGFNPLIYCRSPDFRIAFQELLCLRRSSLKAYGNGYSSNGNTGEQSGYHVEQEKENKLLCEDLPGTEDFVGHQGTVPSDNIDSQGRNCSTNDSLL
Assay [11] concerns the target AP-2 complex subunit beta (Homo sapiens) (UniProt P63010). The experiment in a line: inhibitors of arrestin peptide binding to AP2, pilot screen, biochemical, validation set, GST-AP2 beads, flow cytometry (AID 504541;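 active = inhibition above 54%, about 3 SD of non-fluorescent compounds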;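 note: AP2 carries R879A mutation and is captured from E. coli lysate; bead-bound FITC arrestin peptide fluorescence measuring arrestin peptide binding to AP2; 0% = DMSO wells and 100% = excess unlabeled arrestin peptide control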). Conditions: FITC arrestin peptide, at 10 µM, stronger effect = higher value, AP2 beta2 appendage fragment, R879A mutant.
A short description of assay [12]: yeast V-ATPase proton transport modulators, S. cerevisiae, pHLuorin, HTS validation (AID 504600; in the data active = response above about 15%;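 note: plate controls were DMSO for no effect and reference compound for full effect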). Conditions: S. cerevisiae pHLuorin cytosolic pH, at 10 µM, stronger effect = higher value.
Assay [13] has as its system anti-desmoglein-3 scFv antibody binding to human DSG3. The experiment in a line: inhibitors of anti-DSG3 scFv binding to DSG3, pilot screen, biochemical, validation compound set, bead-based, flow cytometry (AID 588368;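 active = binding below the plate cutoff, the plate median minus 3 SD, with a reading above zero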;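 note: signal is the median channel fluorescence of bead-bound GFP antibody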). Conditions: Protein G beads, DSG3-Fc, scFv-GFP binding, at 10 µM, stronger effect = lower value.
Assay [14] is described as follows: inhibitors of fungal efflux pumps CDR1, CDR2, MDR1, pilot screen, validation compound set, multiplex, phenotypic (AID 588506;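 active = efflux inhibition above 0.42, the validation set average plus 4 SD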;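 note: Nile Red retained in cells so higher fluorescence means more efflux inhibition; 0 = negative control wells and 1 = enniatin B 25 µM full block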). Conditions: S. cerevisiae pump-expressing triplex, Nile Red efflux flow cytometry; at 10 µM; stronger effect = higher value; the pumps come from Candida albicans.
Assay [15] addresses ATP-binding cassette sub-family B member 6 (Homo sapiens) (UniProt Q9NP58). The experiment in a line: ABCB6 transporter inhibitors, pilot screen, K562-ABCB6 cells, flow cytometry, validation set (AID 588550;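 active = inhibition above the screen-wide mean plus 3 SD, about 51%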;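 note: 0% = DMSO wells and 100% = benzethonium chloride 70 µM positive control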). Conditions: K562-ABCB6 porphyrin accumulation, 1 h, at 10 µM, stronger effect = higher value.
Assay [16] is described as follows: promoters of myeloid differentiation in arrested cells, primary screen, cell-based, GFP/MAC1 double positive, flow cytometry, validation set (AID 588685;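 active = differentiation response of at least 50%, scaled between solvent and reference control, from cells with both markers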;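 note: compound exposure lasts four days before antibody staining and flow analysis; 0% = DMSO wells and 100% = 5 µM fulvestrant positive control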). Conditions: ER-HoxA9 marrow cells, stronger effect = higher value, normalized: vehicle 0, fulvestrant 100.

Inconclusive results are not listed. Calls of active or inactive are those of the source.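 Rule for the calls, unless noted: active = GFP response, as percent of the DMSO control, above the screen-wide mean plus 3 SD, about 139; inconclusive = no response measured because the compound's own fluorescence interfered; inactive = the rest.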

Chain of AP-2 complex subunit beta (Homo sapiens) (P63010 whole entry, looked up, the tested form may be a part, one chain of several): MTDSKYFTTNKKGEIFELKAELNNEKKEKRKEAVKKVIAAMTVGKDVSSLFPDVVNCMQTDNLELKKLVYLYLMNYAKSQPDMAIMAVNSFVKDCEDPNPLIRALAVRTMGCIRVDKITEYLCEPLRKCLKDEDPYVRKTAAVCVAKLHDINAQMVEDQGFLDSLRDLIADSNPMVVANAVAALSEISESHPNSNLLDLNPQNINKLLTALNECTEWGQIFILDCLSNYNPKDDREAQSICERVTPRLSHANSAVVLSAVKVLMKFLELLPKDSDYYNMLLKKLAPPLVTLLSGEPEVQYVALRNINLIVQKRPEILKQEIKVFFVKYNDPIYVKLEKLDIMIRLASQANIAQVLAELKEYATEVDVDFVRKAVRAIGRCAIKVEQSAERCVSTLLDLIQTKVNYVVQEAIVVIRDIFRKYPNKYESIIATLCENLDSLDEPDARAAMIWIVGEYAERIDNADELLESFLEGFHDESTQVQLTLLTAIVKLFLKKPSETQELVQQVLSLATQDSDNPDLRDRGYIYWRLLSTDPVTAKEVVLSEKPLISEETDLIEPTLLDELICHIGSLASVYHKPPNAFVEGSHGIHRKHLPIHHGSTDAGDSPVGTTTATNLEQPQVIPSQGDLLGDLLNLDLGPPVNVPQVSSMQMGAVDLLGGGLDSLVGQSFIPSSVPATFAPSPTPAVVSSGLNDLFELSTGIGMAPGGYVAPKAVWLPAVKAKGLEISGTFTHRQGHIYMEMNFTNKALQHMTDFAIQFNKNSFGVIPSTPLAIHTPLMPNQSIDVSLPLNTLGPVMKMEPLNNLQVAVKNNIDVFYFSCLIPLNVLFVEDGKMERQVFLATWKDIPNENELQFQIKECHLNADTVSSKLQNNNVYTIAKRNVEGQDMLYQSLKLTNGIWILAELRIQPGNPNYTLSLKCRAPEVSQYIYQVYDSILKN
Chain of ATP-binding cassette sub-family B member 6 (Homo sapiens) (Q9NP58 whole entry, looked up): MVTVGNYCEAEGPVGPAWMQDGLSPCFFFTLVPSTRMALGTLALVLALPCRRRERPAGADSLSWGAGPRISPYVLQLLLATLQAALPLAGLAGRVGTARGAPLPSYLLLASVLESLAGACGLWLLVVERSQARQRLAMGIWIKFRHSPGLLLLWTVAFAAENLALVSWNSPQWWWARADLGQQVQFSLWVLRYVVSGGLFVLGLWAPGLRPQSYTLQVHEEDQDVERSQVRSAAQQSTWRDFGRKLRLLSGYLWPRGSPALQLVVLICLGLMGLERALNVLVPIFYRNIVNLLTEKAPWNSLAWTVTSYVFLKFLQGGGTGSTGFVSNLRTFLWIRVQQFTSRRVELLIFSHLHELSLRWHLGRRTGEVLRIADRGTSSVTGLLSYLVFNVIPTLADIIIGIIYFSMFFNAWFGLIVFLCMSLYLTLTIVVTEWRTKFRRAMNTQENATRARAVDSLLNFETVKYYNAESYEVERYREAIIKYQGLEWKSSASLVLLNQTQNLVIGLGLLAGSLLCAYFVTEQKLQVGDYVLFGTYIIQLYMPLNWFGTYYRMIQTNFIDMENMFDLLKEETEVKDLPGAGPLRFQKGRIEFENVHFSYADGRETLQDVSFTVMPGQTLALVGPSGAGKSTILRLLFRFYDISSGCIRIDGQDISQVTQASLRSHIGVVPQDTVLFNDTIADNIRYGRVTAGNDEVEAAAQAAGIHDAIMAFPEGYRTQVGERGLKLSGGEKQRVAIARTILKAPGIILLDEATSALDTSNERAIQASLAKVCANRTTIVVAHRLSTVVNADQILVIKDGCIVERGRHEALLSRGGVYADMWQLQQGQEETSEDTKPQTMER

For the compound `COC(=O)C1=C(C)N(Cc2ccco2)C(=O)/C1=C\c1ccc([N+](=O)[O-])cc1`, in assay [1], the percent of DMSO control GFP is 102% (inactive). Besides, the GFP response vs DMSO is 103% (inactive) in assay [2] and 95.3% (inactive) in assay [4]. The percent response of DMSO control in assay [3] is 97.8% (inactive). In addition, the GFP response, % of DMSO in [5] was 96.2% (inactive). The double positive events in assay [6] turned out to be 66.2%. Further, in assay [6], the vesicle binding response was 232% (inactive). Besides, the inhibition is -274% (inactive) in [7], 43.9% (inactive) in [11] and -55% (inactive) in assay [15]. The superoxide response (% of plate) in assay [8] is 112% (inactive). In [9], the aptamer binding inhibition was -4% (inactive). Also, the response in assay [10] is 15.1% (inactive); in assay [12], -6.06% (inactive). Besides, in assay [13], the binding (% of control) is 205% (inactive). Besides, the efflux inhibition (fraction of control) in [14] is 0.18 (inactive). Besides, the differentiation response in assay [16] is 42.3% (inactive).

Turning to `CCCCCCCCCC(=O)OCC(O)CO` (stereo not given), the percent of DMSO control GFP in [1] was 105% (inactive). Besides, the GFP response vs DMSO in assay [2] is 105% (inactive); in [4], 103% (inactive). For the same compound, the percent response of DMSO control in [3] is 102% (inactive). For the same compound, the GFP response, % of DMSO in assay [5] is 93.4% (inactive). For the same compound, in assay [6], the double positive events came out at 65.4%. In assay [6], the vesicle binding response was 163% (inactive). For the same compound, the inhibition is -10.8% (inactive) in assay [7], 59.4% (active) in [11] and 5% (inactive) in [15]. The superoxide response (% of plate) in assay [8] was 116% (inactive). For the same compound, the aptamer binding inhibition in assay [9] was 4% (inactive). Also, the response in assay [10] was -2% (inactive); in assay [12] it was -4.17% (inactive). Further, in [13], the binding (% of control) is 96.3% (inactive). Moreover, the efflux inhibition (fraction of control) in assay [14] is 0.18 (inactive). The differentiation response in assay [16] is 9.04% (inactive).

For `CCOc1ccc2nc(NC(=O)NC3CCCCC3)sc2c1`, in assay [1], the percent of DMSO control GFP is 104% (inactive). Further, the GFP response vs DMSO in [2] is 105% (inactive); in [4] it was 107% (inactive). Further, the percent response of DMSO control in assay [3] is 98.6% (inactive). In addition, the GFP response, % of DMSO in assay [5] is 107% (inactive). In addition, in assay [6], the double positive events was found to be 64.2%. Moreover, the vesicle binding response in assay [6] was 215% (inactive). In addition, the inhibition was -1.09% (inactive) in assay [7], 42.2% (inactive) in [11] and -4% (inactive) in [15]. In addition, in assay [8], the superoxide response (% of plate) was 89.5% (inactive). Moreover, the aptamer binding inhibition in assay [9] is 4% (inactive). For the same compound, the response is 3.3% (inactive) in [10] and -7.78% (inactive) in [12]. Also, the binding (% of control) in assay [13] was 93.8% (inactive). Also, in assay [14], the efflux inhibition (fraction of control) is 0.8 (active). The differentiation response in assay [16] was -3.11% (inactive).

Consider `COc1ccc(CC(=O)Nc2cccc(C(=O)Nc3ccccc3C(=O)O)c2)cc1OC`, for which, in [1], the percent of DMSO control GFP is 103% (inactive). In addition, the GFP response vs DMSO in assay [2] is 102% (inactive); in [4], 103% (inactive). Further, the percent response of DMSO control in assay [3] is 96.4% (inactive). Further, the GFP response, % of DMSO in [5] was 108% (inactive). Besides, in [6], the double positive events came out at 61.5%. Further, the vesicle binding response in assay [6] is 181% (inactive). Moreover, the inhibition in assay [7] was 6.55% (inactive); in assay [11], -0.19% (inactive); in [15], 8% (inactive). The superoxide response (% of plate) in [8] is 108% (inactive). In addition, the aptamer binding inhibition in assay [9] was 6% (inactive). Besides, the response in assay [10] is -21.7% (inactive); in assay [12], 2.28% (inactive). Also, the binding (% of control) in assay [13] is 99.7% (inactive). Further, in assay [14], the efflux inhibition (fraction of control) is 0 (inactive). Also, the differentiation response in assay [16] is 26.5% (inactive).

Turning to `CCc1c(C(C)=O)oc2ccc3c(C)cc(=O)oc3c12`, the percent of DMSO control GFP in assay [1] was 94.6% (inactive). For the same compound, the GFP response vs DMSO in [2] is 125% (inactive); in assay [4], 91.9% (inactive). For the same compound, in [3], the percent response of DMSO control was 115% (inactive). The GFP response, % of DMSO in [5] is 101% (inactive). The compound further gave a double positive events in assay [6] of 61.9%. Also, in assay [6], the vesicle binding response is 146% (inactive). Also, the inhibition in assay [7] was -13.9% (inactive); in assay [11] it was -11.6% (inactive); in [15] it was 11% (inactive). For the same compound, in assay [8], the superoxide response (% of plate) was 92.5% (inactive). For the same compound, in assay [9], the aptamer binding inhibition is 1% (inactive). Moreover, the response in assay [10] is 1.28% (inactive); in assay [12] it was 0.32% (inactive). Besides, the binding (% of control) in [13] is 99% (inactive). In assay [14], the efflux inhibition (fraction of control) is -0.17 (inactive). Also, the differentiation response in assay [16] was 9.01% (inactive).

What is called inhibition is the drop in the measured response relative to a control, in per cent.
